In PubChem BioAssay AID2289 (National Center for Advancing Translational Sciences (NCATS), 2010):
Screen size: about 340,000 compounds; about 3,300 (0.97%) were called active. Roughly 9% stayed inconclusive and do not appear here. Calls follow the shape of the dose curve; as a rule, active = well fitted inhibition curve with a large enough effect; inconclusive = small, poorly fitted or top-dose-only effect, or effect the other way; inactive = flat fitted curve, though single readings scatter. The list shows a part of the results.

experiment: qHTS Assay for Modulators of miRNAs and/or Inhibitors of miR-21; conditions: HeLa miR-21-FLuc reporter, luciferase luminescence, 48 h; actives lower the signal; also: nearly all actives have a fitted effect of over 55% in size
Outline: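 Compounds were titrated across several concentrations (up to approximately 40 uM) and incubated 48 hours with HeLa miR-21-FLuc reporter cells (miR-21 target sequence downstream of FLuc, endogenous miR-21). Readout was firefly luciferase luminescence after lytic detection reagent.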
Potency is read from the fitted curve at half-maximal effect.

Potency, active:
CC(=O)N1CCn2c3ccc(C)cc3c3cccc1c32 14.7 µM
Cc1ccc2c(c1)c1cccc3c1n2CCN3CCC(N)=O 6.56 µM
CC(Oc1ccc(Cl)cc1Cl)c1nc(-c2ccccn2)no1 (centres undefined) 6.56 µM
CC(C)(C)c1ccc(OCc2nc(-c3ccccn3)no2)c(Br)c1 1.65 µM
Clc1ccc(OCc2nc(-c3ccncc3)no2)c(Br)c1 1.65 µM
Clc1cc(Cl)c(OCc2nc(-c3ccccn3)no2)cc1Cl 0.736 µM
Nc1cnc(Nc2ccc(Br)cc2)nc1N 11.7 µM
Cc1ccc2c(c1)-c1nc3ccccc3cc1C2=NC1CCCCC1 0.656 µM
CC(C)CCn1cnc2c(sc3nc4c(cc32)CSC(C)(C)C4)c1=O 0.293 µM
CCCCn1cnc2c(sc3nc4c(cc32)CSC(C)(C)C4)c1=O 0.585 µM
O=C(COc1ccccc1)Nc1ccc(Cl)cc1Cl 5.85 µM
COc1ccc(C(=O)COc2ccccc2C#N)cc1 4.65 µM
NC(=O)c1ccccc1NC(=O)COc1ccc(Cl)cc1 4.65 µM
COc1cccc(NC(=O)COc2ccc(C)cc2)c1 7.36 µM
COC(=O)c1ccc(OCC(=O)c2cccc(OC)c2)cc1 10.4 µM
Cc1ccc(OCC(=O)Nc2ccccc2C(N)=O)cc1 1.17 µM
Cc1sc2c(c1C)C(=O)NC(c1ccccc1F)N2 (centres undefined) 7.36 µM
COc1ccc(OCCOc2ccccc2[N+](=O)[O-])cc1 6.56 µM
COc1ccc(OCCOc2ccc(C)nc2[N+](=O)[O-])cc1 13.1 µM
Cc1ccc(OCCOc2cccc(Br)c2)c([N+](=O)[O-])n1 6.56 µM
Cc1ccc(OCCOc2ccc(Br)cc2)c([N+](=O)[O-])n1 5.85 µM
O=C(O)c1cccc(-c2nnn(Cc3ccccc3)n2)c1 2.33 µM
O=C(O)c1cccc(-c2nnn(Cc3ccccc3Cl)n2)c1 0.414 µM
CC(C)(C)c1ccc(C(=O)NCCC(=O)N2CCCC2)cc1 2.33 µM
CC(C)(C)c1ccc(C(=O)NCc2ccccc2)cc1 14.7 µM
COc1ccc(CNC(=O)c2ccc(C(C)(C)C)cc2)cc1 5.85 µM
CCCc1nn(C)c(C(=O)Nc2ccccc2)c1Cl 1.85 µM
CCCc1nn(C)c(C(=O)Nc2cccc(C)c2)c1Cl 5.21 µM
CCCc1nn(C)c(C(=O)Nc2ccc3ccccc3c2)c1Cl 7.36 µM
CCCc1nn(C)c(C(=O)Nc2cccc(Cl)c2)c1Cl 7.36 µM
CCC1CN(C(=O)Nc2cccc3c2CCCC3)c2cc(C)ccc2O1 (centres undefined) 7.36 µM
COc1ccc(/C=C/c2nc3ccccc3n2Cc2ccc(OC)c(OC)c2)cc1 1.47 µM
C/C(=N\NC(=O)OC(C)(C)C)c1ccccc1Br 14.7 µM
CCOC(=O)c1cnn2c(C)cc(-c3ccc(F)cc3)nc12 4.14 µM
O=C(O)c1ccc(S(=O)(=O)c2ccc3c(c2)C(=O)N(NC(=O)c2ccccc2)C3=O)cc1 4.14 µM
COc1ccc(-c2cc(C(=O)N3CCCC3)no2)cc1OC 5.85 µM
COc1ccc(-c2cc(C(=O)N3CCCCC3)no2)cc1OC 7.36 µM
COc1ccc(-c2cc(C(=O)N3CCCCCC3)no2)cc1OC 16.5 µM
Cc1ccc(/C=C/C(=O)Nc2ncc(C)s2)o1 1.04 µM
Cc1csc(NC(=O)/C=C/c2ccc(C)o2)n1 5.21 µM
CCOC(=O)C(C)On1c(-c2ccc(Cl)cc2)nc2ccc([N+](=O)[O-])cc21 (centres undefined) 3.69 µM
O=C(Nc1ccccc1-c1ccccc1)c1cnccn1 13.1 µM
Cn1ccc(C(=O)Nc2ccc(Br)cc2Br)n1 0.521 µM
O=C(Nc1ccccc1-c1ccccc1)c1ccc(=O)[nH]n1 14.7 µM
Cc1ccc(NC(=O)c2cnccn2)c(Br)c1 5.85 µM
CCc1ccc2nc(N(Cc3cccnc3)C(C)=O)sc2c1 16.5 µM
CN(C)CCCN(C(=O)c1sc2ccccc2c1Cl)c1nc2ccc(F)cc2s1 9.27 µM
CN(C)CCCN(C(=O)c1ccc2c(c1)OCCO2)c1nc2ccccc2s1 18.5 µM
O=C(c1ccc2c(c1)OCCO2)N(Cc1cccnc1)c1nc2ccc(F)cc2s1 4.14 µM
Cc1cc(C)nc(SCc2csc(-c3ccccc3)n2)n1 1.65 µM
COc1ccccc1NS(=O)(=O)c1cccc(NC(=O)c2cc3ccccc3oc2=O)c1 4.65 µM
COc1ccc(S(=O)(=O)Nc2ccccc2OC)cc1NC(=O)c1cc2ccccc2oc1=O 6.56 µM
COc1ccc(Cl)cc1NC(=O)Cn1ccn(Cc2ccc(C)cc2)c(=O)c1=O 7.36 µM
O=C(NCCCN1CCOCC1)c1cc(-c2cccs2)on1 16.5 µM
O=C(NCCN1CCOCC1)c1cc(-c2cccs2)on1 14.7 µM
COCCNC(=O)c1cc(-c2cccs2)on1 13.1 µM
COCCNC(=O)c1cc(-c2cccc(Cl)c2)on1 4.14 µM
O=C(NCCc1ccccc1)c1nc(-c2cccs2)no1 11.7 µM
Cc1n[nH]c(=S)n1/N=C/c1ccccc1OCc1ccc(Cl)cc1 14.7 µM
COc1cc(/C=N/n2cnnc2)ccc1OCc1ccc(C)cc1 4.14 µM
COc1cc(/C=N/n2c(C)n[nH]c2=S)ccc1OCc1ccccc1 6.56 µM
COc1cc(/C=N/n2cnnc2)ccc1OCc1ccccc1 18.5 µM
Cc1n[nH]c(=S)n1/N=C/c1ccc(OCc2ccc(Cl)cc2Cl)cc1 16.5 µM
CCOC(=O)c1cccc(NC(=O)c2cc(CN3CCCC3)on2)c1 2.33 µM
Cc1cc(C)cc(NC(=O)c2cc(CN3CCCC3)on2)c1 11.7 µM
COc1ccc2c(Sc3ccccc3)c(C(=O)NCCc3ccc(Cl)cc3)[nH]c2c1 0.464 µM
O=C(NCCc1ccccc1)c1ccc(Cl)cc1[N+](=O)[O-] 8.26 µM
O=C(NCCc1ccccc1)c1cccc([N+](=O)[O-])c1 8.26 µM
COc1ccc(C2N=C(c3ccccc3)NO2)cc1OC (centres undefined) 5.21 µM
N#Cc1ccc(C2N=C(c3ccccc3)NO2)cc1 (centres undefined) 0.585 µM
COc1ccccc1-c1nc(COc2ccc(Cl)cc2Cl)no1 7.36 µM
Clc1ccc(OCc2noc(-c3ccsc3)n2)c(Cl)c1 4.14 µM
COc1ccccc1/C=C/C=N/n1c(-c2ccccn2)n[nH]c1=S 8.26 µM
CCOC(=O)c1c(C)oc2cc(Cl)c(O)c(CN(C)C)c12 14.7 µM
C/C(=N/NC(=O)c1ccc(Br)o1)c1ccc(C)o1 10.4 µM
O=C(N/N=C/c1ccc(Br)cc1)c1ccc(Br)o1 3.29 µM
Cc1ccc(OCc2nc(-c3ccccc3)no2)cc1 5.21 µM
COc1ccccc1OCc1nc(-c2cccc(C)c2)no1 6.56 µM
COc1cccc(-c2noc(COc3ccccc3Cl)n2)c1 16.5 µM
CSc1nc(O)c(/C=C2\C=Nc3ccccc32)[nH]1 16.5 µM
COc1ccc(/C=C2\OC(=O)c3c(OC)cccc32)cc1OC 2.93 µM
COc1cc(/C=C2\OC(=O)c3c(OC)cccc32)ccc1O 7.36 µM
COc1cccc2c1C(=O)O/C2=C/c1ccc2c(c1)OCO2 0.233 µM
COc1cccc(/C=N/NC(=O)c2cccc(N3CCCC3=O)c2)c1 5.85 µM
c1csc(-c2nc(N3CCCCC3)no2)c1 2.93 µM
CCOC(=O)c1sc(=NC(=O)c2ccccc2Br)n(C)c1C 1.04 µM
Cc1ccc2c(c1)sc(=NC(=O)c1cccs1)n2C 0.0521 µM
CCOC(=O)c1sc(=NC(=O)c2ccc(Cl)s2)n(C)c1C 0.233 µM
CCOC(=O)c1sc(=NC(=O)c2cccs2)n(C)c1C 0.293 µM
O=C(NC(N1CCOCC1)C(Cl)(Cl)Cl)c1ccco1 (centres undefined) 2.93 µM
O=C(CCc1ccc(S(=O)(=O)NC2CCCCC2)cc1)NCc1ccccn1 7.36 µM
Cc1cc(-n2c(SCc3ccccc3F)nc3[nH]ncc3c2=O)ccc1Cl 4.65 µM
O=c1c2c3c(sc2ncn1-n1cccc1)CCCCC3 11.7 µM
COc1ccc(OC)c2nc(-c3ccc4c(c3)OCO4)ccc12 0.736 µM
CC(=O)c1cc2c(C)c(C(=O)c3ccccc3)oc2cc1O 0.521 µM
Cc1c(C(=O)c2ccccc2)oc2ccc3ccccc3c12 2.93 µM
CCN(CC)S(=O)(=O)c1ccc(-c2cn3ccc(C)cc3n2)cc1 0.927 µM
Cc1cc(/C=C(\C#N)C(=O)Nc2ccccc2F)c(C)[nH]1 0.521 µM
Cc1ccccc1SCCNC(=O)c1ccccc1Br 16.5 µM
O=C(NCCSc1ccccc1)c1ccccc1Cl 1.65 µM
COC(=O)c1sc(NC(=O)CSc2nnnn2C)nc1C 6.56 µM
COC(=O)c1sc(NC(=O)COc2ccccc2)nc1C 7.36 µM
CNc1nc(C)c(C(=O)OCc2ccccc2)s1 16.5 µM
CCOC(=O)c1sc(Nc2ccccc2)nc1C 4.14 µM
